Measurements: the supplement of paper PMC11732987, “Enantioselective OTUD7B fragment discovery through chemoproteomics screening and high-throughput optimisation” (Communications Chemistry, 2025)

Legend:
Experiment in all cases: log2 ratio of Biotin-Ahx-Ub-VS probe labelling (fragment/DMSO); higher = less target engagement (more negative = stronger competition), active = hit call of the paper (q ≤ 0.05, log2 ratio ≤ -1)
Conditions in all cases: compound concentration: 200 uM; treatment time: 3 h
OTUD6B = molecular target: T1, OTUD6B (UniProt Q8N6M0)
T1 sequence (whole entry): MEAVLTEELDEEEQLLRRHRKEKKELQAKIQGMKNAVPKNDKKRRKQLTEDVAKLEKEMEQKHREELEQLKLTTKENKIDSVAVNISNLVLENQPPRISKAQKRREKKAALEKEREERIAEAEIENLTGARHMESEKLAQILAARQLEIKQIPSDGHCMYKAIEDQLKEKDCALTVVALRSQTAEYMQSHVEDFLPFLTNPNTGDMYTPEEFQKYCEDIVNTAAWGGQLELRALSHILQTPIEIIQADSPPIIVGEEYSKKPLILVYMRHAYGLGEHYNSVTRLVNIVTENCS
Method in brief: (§1)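 Triplicate samples of HEK293T lysate, 495 µg each, received fragment at 200 µM or vehicle for 3 h, followed by Biotin-Ahx-Ub-VS (0.5 µM final) for 1 h. After NeutrAvidin enrichment of labelled DUBs and LysC/trypsin digestion, peptides were run by diaPASEF LC-MS/MS. The values are average log2 fragment/vehicle ratios from global-median-normalised Spectronaut label-free quantities, tested by unpaired t-test on proteins having ≥2 unique peptides.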

OTUD7B = molecular target: T2, OTUD7B (UniProt Q6GQQ9)
T2 sequence (whole entry): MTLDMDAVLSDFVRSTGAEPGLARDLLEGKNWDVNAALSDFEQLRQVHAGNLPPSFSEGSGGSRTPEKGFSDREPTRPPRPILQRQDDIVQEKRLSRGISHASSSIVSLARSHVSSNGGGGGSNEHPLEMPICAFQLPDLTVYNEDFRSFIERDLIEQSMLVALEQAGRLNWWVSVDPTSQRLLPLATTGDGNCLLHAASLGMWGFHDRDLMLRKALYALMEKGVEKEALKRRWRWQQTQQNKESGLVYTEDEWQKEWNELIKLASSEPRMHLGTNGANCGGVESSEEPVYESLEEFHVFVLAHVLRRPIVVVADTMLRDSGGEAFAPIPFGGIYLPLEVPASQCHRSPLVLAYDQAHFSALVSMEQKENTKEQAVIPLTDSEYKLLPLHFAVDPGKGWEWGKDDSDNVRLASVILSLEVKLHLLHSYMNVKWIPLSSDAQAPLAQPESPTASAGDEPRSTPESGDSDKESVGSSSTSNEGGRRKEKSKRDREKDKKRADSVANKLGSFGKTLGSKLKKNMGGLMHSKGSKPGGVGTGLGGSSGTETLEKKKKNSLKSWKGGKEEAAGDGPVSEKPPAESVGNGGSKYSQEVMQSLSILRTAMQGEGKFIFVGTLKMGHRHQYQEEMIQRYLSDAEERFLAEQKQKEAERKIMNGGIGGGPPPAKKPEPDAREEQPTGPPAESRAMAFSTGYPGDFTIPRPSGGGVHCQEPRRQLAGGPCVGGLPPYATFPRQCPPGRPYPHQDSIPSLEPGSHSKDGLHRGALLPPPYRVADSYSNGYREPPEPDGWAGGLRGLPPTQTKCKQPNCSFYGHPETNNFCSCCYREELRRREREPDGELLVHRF
Method in brief: as §1

PRPF8 = PRPF8 (UniProt Q6P2Q9)
Method in brief: as §1

PSMD7 = molecular target: T3, PSMD7 (UniProt P51665)
T3 sequence (whole entry): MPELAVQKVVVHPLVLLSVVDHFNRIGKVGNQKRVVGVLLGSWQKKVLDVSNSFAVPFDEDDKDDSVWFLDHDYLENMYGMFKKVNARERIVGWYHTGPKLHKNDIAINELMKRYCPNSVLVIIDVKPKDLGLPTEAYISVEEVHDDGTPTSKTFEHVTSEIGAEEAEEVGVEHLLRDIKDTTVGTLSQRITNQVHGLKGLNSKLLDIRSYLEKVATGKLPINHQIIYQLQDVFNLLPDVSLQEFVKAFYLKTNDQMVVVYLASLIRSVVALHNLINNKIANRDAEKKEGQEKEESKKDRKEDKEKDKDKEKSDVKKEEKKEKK
Method in brief: as §1

UCHL1 = UCHL1 (UniProt P09936)
Method in brief: as §1

UCHL3 = molecular target: T4, UCHL3 (UniProt P15374)
T4 sequence (whole entry): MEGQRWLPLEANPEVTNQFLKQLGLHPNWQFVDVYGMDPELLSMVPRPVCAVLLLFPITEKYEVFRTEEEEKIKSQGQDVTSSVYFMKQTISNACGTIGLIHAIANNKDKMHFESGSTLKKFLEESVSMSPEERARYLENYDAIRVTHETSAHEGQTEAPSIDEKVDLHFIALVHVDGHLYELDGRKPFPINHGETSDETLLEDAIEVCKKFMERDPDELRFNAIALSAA
Method in brief: as §1

UCHL5 = molecular target: T5, UCHL5 (UniProt Q9Y5K5)
T5 sequence (whole entry): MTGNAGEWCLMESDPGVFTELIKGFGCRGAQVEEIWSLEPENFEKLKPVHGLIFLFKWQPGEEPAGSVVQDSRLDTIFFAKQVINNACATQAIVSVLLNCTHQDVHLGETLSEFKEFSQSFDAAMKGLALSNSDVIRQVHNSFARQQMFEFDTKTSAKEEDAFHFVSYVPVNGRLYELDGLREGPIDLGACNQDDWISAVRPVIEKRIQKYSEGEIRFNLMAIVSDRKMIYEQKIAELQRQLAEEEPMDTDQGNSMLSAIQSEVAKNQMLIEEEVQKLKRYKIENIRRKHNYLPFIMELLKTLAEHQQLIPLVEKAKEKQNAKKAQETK
Method in brief: as §1

USP10 = USP10 (UniProt Q14694)
Method in brief: as §1

USP15 = molecular target: T6, USP15 (UniProt Q9Y4E8)
T6 sequence (whole entry): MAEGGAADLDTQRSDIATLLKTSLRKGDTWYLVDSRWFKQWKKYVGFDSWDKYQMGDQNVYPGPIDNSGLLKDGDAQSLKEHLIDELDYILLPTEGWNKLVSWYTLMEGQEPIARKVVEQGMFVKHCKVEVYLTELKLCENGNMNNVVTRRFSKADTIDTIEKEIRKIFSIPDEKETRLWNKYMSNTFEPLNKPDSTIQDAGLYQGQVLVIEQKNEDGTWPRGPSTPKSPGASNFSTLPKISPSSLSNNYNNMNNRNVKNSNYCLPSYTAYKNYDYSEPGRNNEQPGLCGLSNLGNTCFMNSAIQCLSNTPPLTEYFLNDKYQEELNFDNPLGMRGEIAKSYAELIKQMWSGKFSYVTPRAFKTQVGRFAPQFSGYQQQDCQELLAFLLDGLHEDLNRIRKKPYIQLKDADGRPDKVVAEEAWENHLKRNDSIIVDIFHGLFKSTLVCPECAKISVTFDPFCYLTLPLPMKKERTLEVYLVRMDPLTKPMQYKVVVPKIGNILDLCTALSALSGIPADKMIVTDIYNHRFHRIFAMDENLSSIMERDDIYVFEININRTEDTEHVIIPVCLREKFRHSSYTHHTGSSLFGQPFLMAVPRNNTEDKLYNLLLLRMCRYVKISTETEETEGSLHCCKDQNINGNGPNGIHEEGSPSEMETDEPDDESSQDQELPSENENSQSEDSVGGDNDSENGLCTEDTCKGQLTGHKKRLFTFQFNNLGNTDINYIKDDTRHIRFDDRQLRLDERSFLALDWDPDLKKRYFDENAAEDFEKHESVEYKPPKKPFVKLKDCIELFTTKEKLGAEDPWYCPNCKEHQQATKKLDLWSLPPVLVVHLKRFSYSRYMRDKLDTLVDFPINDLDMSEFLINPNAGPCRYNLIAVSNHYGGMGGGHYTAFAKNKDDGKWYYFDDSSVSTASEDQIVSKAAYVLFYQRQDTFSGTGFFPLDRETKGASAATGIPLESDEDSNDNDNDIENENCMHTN
Method in brief: as §1

USP16 = USP16 (UniProt Q9Y5T5)
Method in brief: as §1

Measured: log2 ratio of Biotin-Ahx-Ub-VS probe labelling

USP16, sequence (Q9Y5T5 whole entry, looked up): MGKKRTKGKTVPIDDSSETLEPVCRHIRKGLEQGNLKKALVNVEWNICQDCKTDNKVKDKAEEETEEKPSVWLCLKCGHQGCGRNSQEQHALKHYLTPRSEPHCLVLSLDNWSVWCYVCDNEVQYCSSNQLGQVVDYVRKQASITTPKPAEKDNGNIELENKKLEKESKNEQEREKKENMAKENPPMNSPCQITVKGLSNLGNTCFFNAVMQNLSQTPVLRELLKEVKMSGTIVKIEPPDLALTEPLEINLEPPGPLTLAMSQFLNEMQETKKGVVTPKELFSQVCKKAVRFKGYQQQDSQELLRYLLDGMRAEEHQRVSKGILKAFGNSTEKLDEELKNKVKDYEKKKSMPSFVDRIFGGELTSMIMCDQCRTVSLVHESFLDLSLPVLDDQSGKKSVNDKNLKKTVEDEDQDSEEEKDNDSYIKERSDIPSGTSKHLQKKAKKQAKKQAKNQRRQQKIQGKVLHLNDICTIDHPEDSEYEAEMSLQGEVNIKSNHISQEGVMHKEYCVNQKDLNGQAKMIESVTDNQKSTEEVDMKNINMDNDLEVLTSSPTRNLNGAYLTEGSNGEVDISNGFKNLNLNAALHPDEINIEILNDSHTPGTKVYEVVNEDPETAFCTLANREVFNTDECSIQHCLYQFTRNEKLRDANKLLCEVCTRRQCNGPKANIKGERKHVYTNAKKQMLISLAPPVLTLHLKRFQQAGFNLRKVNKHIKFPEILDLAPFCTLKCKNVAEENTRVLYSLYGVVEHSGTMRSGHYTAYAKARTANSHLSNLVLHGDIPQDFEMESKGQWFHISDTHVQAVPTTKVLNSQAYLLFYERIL
USP10, sequence (Q14694 whole entry): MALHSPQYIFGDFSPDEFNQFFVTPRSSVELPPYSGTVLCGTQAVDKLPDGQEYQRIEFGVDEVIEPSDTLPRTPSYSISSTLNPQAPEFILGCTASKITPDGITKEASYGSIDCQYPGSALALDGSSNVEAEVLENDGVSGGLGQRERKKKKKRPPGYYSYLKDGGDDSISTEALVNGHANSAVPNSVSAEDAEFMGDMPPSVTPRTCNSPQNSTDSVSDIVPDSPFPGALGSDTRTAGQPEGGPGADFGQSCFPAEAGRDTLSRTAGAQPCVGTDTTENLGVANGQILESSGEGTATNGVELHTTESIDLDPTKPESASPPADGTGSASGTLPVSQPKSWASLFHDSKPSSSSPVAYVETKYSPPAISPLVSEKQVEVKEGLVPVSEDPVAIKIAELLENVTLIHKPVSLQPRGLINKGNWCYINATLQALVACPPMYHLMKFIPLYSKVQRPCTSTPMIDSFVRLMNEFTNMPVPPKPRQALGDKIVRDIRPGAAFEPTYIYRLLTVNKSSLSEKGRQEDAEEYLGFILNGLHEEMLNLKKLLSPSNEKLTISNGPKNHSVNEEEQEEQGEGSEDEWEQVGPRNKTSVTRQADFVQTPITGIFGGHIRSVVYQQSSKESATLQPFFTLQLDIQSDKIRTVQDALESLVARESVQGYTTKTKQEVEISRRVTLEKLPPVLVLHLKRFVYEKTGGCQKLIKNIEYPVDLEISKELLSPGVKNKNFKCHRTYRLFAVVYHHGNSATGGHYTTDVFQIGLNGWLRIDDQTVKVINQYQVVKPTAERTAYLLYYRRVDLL
UCHL1, sequence (P09936 whole entry, looked up): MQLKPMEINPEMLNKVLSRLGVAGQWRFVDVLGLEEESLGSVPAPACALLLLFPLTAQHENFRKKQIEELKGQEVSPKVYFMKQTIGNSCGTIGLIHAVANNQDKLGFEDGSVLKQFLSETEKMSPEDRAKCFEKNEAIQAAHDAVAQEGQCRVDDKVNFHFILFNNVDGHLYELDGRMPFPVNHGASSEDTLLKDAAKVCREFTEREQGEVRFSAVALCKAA

Cc1ccc(CN(C)C(=O)CCl)o1
inactive: OTUD6B 0.0695 | OTUD7B -0.158 | PRPF8 -0.0488 | PSMD7 0.0152 | UCHL3 0.611 | UCHL5 -0.238 | USP10 -0.157 | USP15 -0.201 | USP16 -0.0354
active: UCHL1 -1.38
